# Results published in PubChem BioAssay AID1347076 (National Center for Advancing Translational Sciences (NCATS), 2019).
# Hit rate of the full screen: of about 400,000 compounds, about 13,000 (3.2%) were called active. Entries that show only a call come without a potency. Roughly 18% stayed inconclusive and do not appear here. This is one part of a sample in which actives are shown more often than they occur. Calls follow the shape of the dose curve; as a rule, active = well fitted cell-killing curve with a large enough effect; inconclusive = small, poorly fitted or top-dose-only effect, or effect the other way; inactive = flat fitted curve, though single readings scatter.
# Test: qHTS assay for MDR1-selective chemotherapeutics: Primary screen using the drug-selected MDR subline cells KB-V1; also: nearly all actives have a fitted effect of over 60% in size
# Conditions: KB-V1 MDR cells viability, CellTiter-Glo, 72 h; series mostly up to 46.1 µM
# In short: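 KB-V1 MDR subline cells in DMEM (phenol-red free, 10% FBS) exposed to compounds in qHTS concentration series for 72 h at 37 degrees C. Viability read by CellTiter-Glo luminescence; concentration-effect curves fitted after normalization and correction.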
# Potency is read from the fitted curve at half-maximal effect.
row,Structure (SMILES),Potency
1,N#Cc1ccc[n+](CC(=O)c2ccc(O)c(O)c2)c1,inactive
2,COc1ccccc1N1CCN(C(=O)c2cn(-c3ccccc3)nc2-c2cccnc2)CC1,inactive
3,COc1cc(C(=O)NCc2nnc(SCC(=O)c3ccc(Cl)cc3)o2)cc(OC)c1OC,inactive
4,O=[N+]([O-])c1ccc(N2CCSCC2)cc1O,inactive
5,COc1ccc(/C=C(\NC(=O)c2ccc(OC)c(OC)c2)C(=O)NCCc2c[nH]c3ccccc23)cc1,inactive
6,O=C(Nc1ccc(OCCO)cc1)c1csc([C@H]2C[C@H](O)[C@@H](CO)O2)n1,inactive
7,O=C(COC(=O)c1ccc(S(=O)(=O)N2CCCCCC2)cc1)Nc1ccccc1C(F)(F)F,inactive
8,COc1cc2ccccc2cc1C(=O)Nc1ccc(S(=O)(=O)Nc2cc(C)on2)cc1,inactive
9,CCCCn1c(SCC(=O)NCC2CCCO2)nc2ccc(N3CCOCC3)cc2c1=O (centres undefined),3.66 µM (active)
10,C[C@]1(C(=O)NCCc2c[nH]c3ccccc23)C=C[C@@H](Cc2ccccc2)N1C(=O)c1ccccc1,inactive
11,Cc1cccc(NC(=O)CN2CCCN(S(=O)(=O)c3ccc(Br)s3)CC2)c1,inactive
12,COc1cccc(C(=O)OCC(=O)c2[nH]c(C)c(C(C)=O)c2C)c1,inactive
13,CC(C)c1cc(C(=O)NC2CCCCCC2)c2ccccc2n1,inactive
14,CC1CN(c2nc(Nc3ccccc3)nc(N)c2[N+](=O)[O-])CC(C)O1 (centres undefined),inactive
15,Cc1nc(SCC(=O)N2CCc3ccccc3C2)c2c(C)c(C)sc2n1,18.4 µM (active)
16,CC(=O)c1ccc(OCC(=O)N(C)C2CCS(=O)(=O)C2)cc1 (centres undefined),inactive
17,O=C1CCC(=O)N1CCC(=O)N(C(=O)NC1CCCCC1)C1CCCCC1,inactive
18,COC(=O)c1c(NC(=O)CN2C(=O)NC(CCc3ccccc3)C2=O)sc2c1CCCCC2 (centres undefined),inactive
19,COc1ccc(C2=NN(C(=O)CSc3nnnn3C)C(c3ccco3)C2)cc1 (centres undefined),inactive
20,CCc1nc2c(OCC(N)=O)cccn2c1N(C)C(=O)c1ccc(OC)cc1,inactive
21,CN(C)CCNC(=O)c1cccc(-c2cnc3c(NC=O)cc(-c4cccc(C(F)(F)F)c4)cn23)c1,14.6 µM (active)
22,CCN(CC(=O)Nc1ccc(NC(C)=O)cc1)C(=O)C1CC(=O)N(c2ccc3c(c2)OCCO3)C1 (centres undefined),inactive
23,O=C(NN=Cc1ccc2c(c1)CCC2)c1ccccc1O,inactive
24,O=S(=O)(Nc1ccccn1)c1cccc(S(=O)(=O)c2ccc(Cl)cc2)c1,inactive

row,Structure (SMILES),Potency
1,CCOC(=O)C1(CCOC)CCN(Cc2ccc(C(=O)OC)cc2)CC1,inactive
2,Cc1cccc(/C=N/NC(=O)CNc2cccc3ccccc23)n1,14.6 µM (active)
3,CC(=O)NCCn1c(SCC(=O)Nc2ccc(C)cc2)nc2ccccc2c1=O,inactive
4,Cc1ccccc1NC(=O)NNC(=O)OC(C)(C)C,inactive
5,CCc1cccc(NC(=O)Cn2nc(CC)n3c(cc4cc(C)ccc43)c2=O)c1,inactive
6,CCC(=O)Nc1ccc(C(=O)CSc2nnc(CNc3ccc(Cl)cc3)o2)cc1OC,14.6 µM (active)
7,COc1ccc(OC)c(NC(=O)c2cc(-c3cc(F)ccc3OCC3CCCO3)n[nH]2)c1 (centres undefined),inactive
8,Cc1ccc(C(O)P(=O)(OC(C)C)c2ccc(N(C)C)cc2)cc1 (centres undefined),inactive
9,O=C(NCC(O)c1nc2ccccc2[nH]1)c1ccc(Br)cc1 (centres undefined),inactive
10,CC1(C)CC(=O)c2cc(C(=O)NCc3ccccc3)c(=O)[nH]c2C1,inactive
11,CC1(C(=O)NS(=O)(=O)c2cccc(F)c2)CCN1C(=O)Cc1cc(F)ccc1F (centres undefined),inactive
12,Cn1nnnc1SCC(=O)Nc1cccc(S(=O)(=O)N2CCCCC2)c1,20.6 µM (active)
13,CC(=O)N1Cc2cc(C(=O)NCc3cccc(F)c3)nc(-c3cccc(C4=CCCCC4)c3)c2[C@H]1CCO,inactive
14,CCc1ccc(CNC(=O)C2CCCN(c3nc4ccccc4o3)C2)cc1 (centres undefined),14.6 µM (active)
15,COc1ccc(-c2cc(NC=O)c3ncc(-c4ccccc4)n3c2)cc1OC,18.4 µM (active)
16,CCCCCCCCN1C(=O)[C@H](CC(=O)NCc2cccc3ccccc23)C[C@@]2(C(=O)OC)CCCCC=C12,inactive
17,O=C(Nc1ncccc1O)c1ccc(S(=O)(=O)N2CCCC2)cc1,inactive
18,COc1ccc(-n2c(SC)nc3sc4c(c3c2=O)CCN(C(C)=O)C4)cc1,inactive
19,CSCCC(NC(=O)COc1ccccc1)C(=O)N(C)CC(=O)Nc1ccc(C)cc1 (centres undefined),16.4 µM (active)
20,Cn1cccc1/C=N/NC(=O)CNc1cccc2ccccc12,inactive
21,CCCCN(C(C)=O)c1ccc2c(c1)C1CC2CCN1Cc1ccccc1 (centres undefined),inactive
22,Cc1ccc(CNC(=O)CSc2c3c(nc4cc(Cl)ccc24)CCCC3)cc1,inactive
23,O=C(NCc1ccco1)c1cc2sccc2n1Cc1ccc(F)cc1,16.4 µM (active)
24,COc1ccc(OC)c(C(=O)c2coc3ccc(OC)cc23)c1,inactive

row,Structure (SMILES),Potency
1,COc1ccc(NCc2nnc(SCc3ccccc3)n2-c2ccc(OC)cc2)cc1,8.2 µM (active)
2,COc1ccc(S(=O)(=O)N[C@@H]2C=C[C@@H](CC(=O)N3CCc4ccccc4C3)O[C@@H]2CO)cc1,inactive
3,Cn1c(=O)c2c(nc(Oc3ccc(C#N)cc3)n2Cc2ccc(Cl)cc2Cl)n(C)c1=O,inactive
4,Cc1nc(CNS(=O)(=O)c2ccc(Oc3ccccc3)cc2)cs1,8.2 µM (active)
5,O=C(NC1CCCCC1)c1cc(C2CC2)on1,inactive
6,Oc1ccccc1-c1nc2ccc(Cl)cn2c1Nc1ccc2c(c1)OCCO2,inactive
7,Nc1nnc(SCC(=O)Nc2ccc3nc(SCC(=O)Nc4ccccc4)sc3c2)s1,23.1 µM (active)
8,COc1ccc(CN(C(=O)c2cccs2)c2nccs2)cc1OC,inactive
9,COc1ccc(-c2csc(-c3c(N)c(C(=O)c4ccc(OC)c(OC)c4)n4ccccc34)n2)cc1,inactive
10,CNC(=O)C1CN(C(=O)c2cccc(S(=O)(=O)N3CCc4ccccc43)c2)c2ccccc2O1 (centres undefined),inactive
11,Cc1ccc(OCCSc2nc(-c3cccs3)nc3cc(=O)[nH]n23)cc1Cl,inactive
12,Cc1cccc(NC(=O)c2ccc([N+](=O)[O-])o2)c1,18.4 µM (active)
13,CCC(c1nnnn1Cc1ccccc1)N(Cc1cc2cc(OC)ccc2[nH]c1=O)CC1CCCO1 (centres undefined),inactive
14,CCOc1ccccc1Nc1nnc(SCC(=O)NCC2CCCO2)s1 (centres undefined),inactive
15,CCCC1=Nc2cc(C(=O)NCCN3CCCC3)ccc2Sc2ccccc21,inactive
16,Cn1c(Nc2ccc(F)cc2)nc2cc(-c3ccsc3)sc2c1=O,inactive
17,COc1ccc(NC2CCCN(C(=O)c3ccccc3-c3ncc[nH]3)C2)cc1 (centres undefined),inactive
18,CCNC(=O)C1(C)CCN(Cc2ccc(C(=O)OCC)o2)C1 (centres undefined),inactive
19,Cc1ccc([C@H]2N[C@]3(CCCN(Cc4ccccc4)C3=O)[C@H]3C(=O)N(Cc4ccccc4)C(=O)[C@@H]23)cc1,inactive
20,COC(=O)[C@@]1(Cc2ccc(F)cc2)[C@H]2c3cc(C(=O)N4CCCC4)n(C[C@H](O)CO)c3C[C@H]2CN1C(=O)c1ccccc1,inactive
21,COc1ccc(NC(=O)C2(C)Cc3c(-c4cccc(NC(C)=O)c4)ccnc3O2)cc1 (centres undefined),inactive
22,Cc1ccc(-c2ccc(C3=CC(=O)CC(C)(C)C3=O)cc2)cc1,inactive
23,Cc1nnc(SCC(=O)NCc2ccccc2Cl)c2nn(-c3ccccc3)c(C)c12,inactive
24,COc1cc(C(=O)Nn2c(CC(C)C)nc3ccccc3c2=O)cc(OC)c1OC,inactive

row,Structure (SMILES),Potency
1,CC1Cc2ccccc2N1C(=O)CSc1nnc(C2CC2)n1C (centres undefined),inactive
2,C[C@H](NC(=O)[C@@H]1CCCN1C(=O)[C@@H]1CCCN1C(=O)c1ccccc1)c1ccccc1,inactive
3,COC(=O)[C@]12CCCCC=C1N(Cc1ccc3c(c1)OCO3)C(=O)[C@H](CC(=O)N1CCOCC1)C2,inactive
4,CC(C)CCC(=O)Nc1cc(S(=O)(=O)N2CCOCC2)ccc1N1CCCC1,inactive
5,Cc1c(NC(=S)NCc2ccc(F)cc2)cccc1[N+](=O)[O-],inactive
6,COc1ccc(CNC(=O)C2CCN(C(=O)c3ccccc3)CC2)cc1,inactive
7,O=C(NCC1COc2ccccc2O1)C1(c2ccccc2)CCCC1 (centres undefined),inactive
8,COc1ccc(Cl)cc1-c1cc(C(=O)Nc2cc(OC)c(OC)c(OC)c2)[nH]n1,inactive
9,O=C(NCCCNC(=O)c1ccccc1Cl)c1cnccn1,inactive
10,CN(C)c1ccc(/C=N/NC(=O)c2ccc(Cn3cc(Br)cn3)o2)cc1,inactive
11,CC(C)CC(=O)N=C1SC2CS(=O)(=O)CC2N1CCc1ccccc1 (centres undefined),13 µM (active)
12,Cc1ccc(Nc2c3c(nc4ccccc24)CCC3)cc1,5.8 µM (active)
13,O=C(COC(=O)c1cncc(Br)c1)Nc1ccc(S(=O)(=O)N2CCOCC2)cc1,inactive
14,Cc1ccc(-c2nc3c(Cl)cc(C(F)(F)F)cn3c2Cc2cccc(Cl)c2)cc1,inactive
15,CC1(C(=O)Nc2cccc(Oc3ccccc3)c2)CCN1Cc1ccccc1Cl (centres undefined),inactive
16,Cc1nc2ccccc2nc1CC(O)(c1ccccc1)c1ccccc1,inactive
17,COc1ccc(-c2ccc(=O)n(CC(=O)Nc3ccc(Br)cc3F)n2)cc1,inactive
18,COC(=O)c1cc(NC(=O)c2cc(C(C)(C)C)nn2Cc2cccc(C)c2)ccc1N1CCOCC1,8.2 µM (active)
19,CCN(CC)C(=O)C1=C(C)N(Cc2ccc(F)cc2)C(=O)C(CC(=O)NC2CCCC2)C1 (centres undefined),inactive
20,O=C(NCCC1CCCCN1S(=O)(=O)c1cccs1)C(=O)Nc1ccc(F)cc1F (centres undefined),14.6 µM (active)
21,COc1cc(C(=O)N(Cc2ccc(C(C)C)cc2)C2CCS(=O)(=O)C2)cc(OC)c1OC (centres undefined),inactive
22,COc1ccc(CCNC(=O)c2cn(C)c3ccc(S(=O)(=O)N(C)C4CCCCC4)cc3c2=O)cc1OC,inactive
